High-throughput results (PubChem BioAssay)
Most compounds without a hit are left out; they make up all but 3.4% or so of the library.
GPR151 activ = activators of human GPR151; Q8TDV0; PathHunter beta-arrestin GPR151 cells, luminescence; activation, % at 11.2 µM; hit rate 1% among 650,000; in the data active = activation above about 4.9%;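 also: 0% = median of compound wells and 100% = cells with positive control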
MITF primary = blocks human microphthalmia-associated transcription factor | hit rate 0.91% among 650,000 | inhibition, % at 2.6 µM | AID 1259374 | AlphaScreen MITF homodimerization, bead proximity signal; in the data active = inhibition above about 50%;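 also: 0% = vehicle wells with protein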
FBW7 act = human FBW7 E3 ligase activation, primary screen | AID 1259310 | hit rate 0.13% among 650,000 | AlphaScreen FBW7–phospho-cyclin E peptide binding, activator screen | Q969H0 | normalized activity (activation), % at 26.1 µM; in the data active = normalized activity above about 1.9%;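 also: purified mutant Fbw7 with reduced substrate affinity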
Target sequence (Q969H0 whole entry, looked up): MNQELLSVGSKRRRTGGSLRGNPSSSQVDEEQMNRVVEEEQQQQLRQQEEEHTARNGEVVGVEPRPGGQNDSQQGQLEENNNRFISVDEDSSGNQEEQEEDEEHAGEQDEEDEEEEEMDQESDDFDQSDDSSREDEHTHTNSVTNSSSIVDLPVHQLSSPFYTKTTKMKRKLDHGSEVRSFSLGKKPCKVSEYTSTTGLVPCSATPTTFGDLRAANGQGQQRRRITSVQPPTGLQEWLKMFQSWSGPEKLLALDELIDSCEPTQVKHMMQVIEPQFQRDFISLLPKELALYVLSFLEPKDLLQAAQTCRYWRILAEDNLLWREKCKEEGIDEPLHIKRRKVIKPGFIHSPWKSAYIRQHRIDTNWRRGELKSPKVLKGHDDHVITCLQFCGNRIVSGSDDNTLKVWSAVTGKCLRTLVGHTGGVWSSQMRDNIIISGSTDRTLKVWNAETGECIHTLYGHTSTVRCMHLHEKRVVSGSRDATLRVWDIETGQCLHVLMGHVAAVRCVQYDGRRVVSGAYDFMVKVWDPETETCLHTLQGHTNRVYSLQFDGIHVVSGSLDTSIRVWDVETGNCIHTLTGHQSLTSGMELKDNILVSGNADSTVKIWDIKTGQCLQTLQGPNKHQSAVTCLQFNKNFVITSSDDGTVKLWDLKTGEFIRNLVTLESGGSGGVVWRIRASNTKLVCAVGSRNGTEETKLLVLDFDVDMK
TEAD-YAP block = TEAD-YAP interaction inhibition; HEK-TIYL cells, TEAD-Gal4/YAP UAS-luciferase luminescence; inhibition, % at 9.12 µM; hit rate 1.4% among 640,000; in the data active = inhibition above about 32%;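 also: 0% = median of test compound wells and 100% = reference inhibitor wells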
GPR151 conf act = human GPR151 activation, confirmation screen. GPR151 PathHunter beta-arrestin cells, luminescence, 90 min; % of EA-reagent control over plate median. shares compounds with GPR151 activ. AID 1508609. 6,700 tested, under 10 active. activation, % at 11.2 µM;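 active = mean percent activation across replicates above the confirmation screen cutoff of 4.91%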
GPR119 ag = GPR119 activation, counter-screen for GPR151 activators. shares compounds with GPR151 activ. GPR119 PathHunter beta-arrestin cells, luminescence, 90 min; 0 = compound-well median, 100 = enzyme-acceptor control. activation, % at 11.2 µM. hit rate 0.3% among 6,700;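 active = mean percent activation in the counterscreen above 29.09%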;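 also: counterscreen on off-target GPR119 to flag nonselective hits from the GPR151 activator screen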
* hit, by the source's call; . = no result shown; ! = repeats disagree.

SMILES	GPR151 activ	MITF primary	FBW7 act	TEAD-YAP block	GPR151 conf act	GPR119 ag
COCCNc1ccc2ncc(-c3cccc(F)c3)n2n1	2	10	0	26	.	.
CCC(=O)N(CCCN(C)C)c1nc(-c2ccc(Cl)cc2)cs1	6.0*	-9	0	-3	1	10
CCC(CC)C(=O)O/N=C(\N)Cc1ccc(OC)cc1	9.3*	12	0	3	1	-1
Cc1ccc(Oc2nc3ccccn3c(=O)c2/C=C(\C#N)C(=O)N2CCCCC2)cc1	1	11	0	-2	.	.
O=c1[nH]c(N/N=C/c2cc([N+](=O)[O-])ccc2O)nnc1Cc1ccccc1	6.2*	42	0	3	1	2
O=C(NCC1CCC2(CCN(C(=O)c3ccncc3)CC2)O1)c1ccc2[nH]ccc2c1 (stereo not given)	8.0*	-5	0	5	0	12
CCc1cccc(NCc2c(CO)cnc(C)c2O)c1	-1	3	0	-10	.	.
C=CCNS(=O)(=O)c1ccc(F)c(C(=O)Nc2ccc(C(C)C)cc2)c1	-1	14	0	-4	.	.
O=C(OCc1nnnn1-c1ccccc1)c1ccc(C(F)(F)F)cc1	0	-1	0	2	.	.
CC(C)C[C@@H]1NC(=O)[C@@H]2C[C@H](NC(=O)Nc3cccc(C(F)(F)F)c3)CN2C1=O	12*	-24	0	-12	-1	1
C=C1C(C(=O)N2CCOCC2)C1C(=O)N1CCOCC1 (stereo not given)	5.4*	13	0	-7	0	7
CCOc1cccc(C(=O)Nc2cccc(-c3nc4cc(C)c(C)cc4o3)c2)c1	2	6	0	1	.	.
CC(=O)Nc1cccc(-c2cc(=O)c3ccccc3o2)c1O	-2	-5	0	-47	.	.
COC(=O)c1sccc1NC(=S)Nc1ccc(OC)c(OC)c1	6.0*	-19	0	-2	0	4
Cc1ccc(-c2nnc(C3CCN(S(=O)(=O)c4ccc([N+](=O)[O-])cc4)CC3)o2)cc1	-1	5	0	8	.	.
CC(=O)Nc1ccc(Nc2nc(N3CCCC3CO)nc3c2ncn3Cc2ccc(C(F)(F)F)cc2)cc1 (stereo not given)	0	13	0	-4	.	.
Cc1cccc(N(C)c2ccnc3c(-c4cccc(N)c4)cnn23)c1	1	17	0	-4	.	.
COc1ccc(C2CC(c3ccc(Br)cc3)=NN2C(=O)CSc2nnc(CNC(=O)COc3ccccc3)n2C)cc1 (stereo not given)	1	-8	0	16	.	.
CC(C)N(CCNC(=O)c1ccc2nc(Nc3ccnn3C)sc2c1)C(C)C	6.8*	-1	0	-11	-1	-16
O=C(CN1C(=O)C(=O)N(Cc2ccccc2)C1=O)NCCc1ccccc1	-2	-13	0	-10	.	.
Cc1cccc(NC(=O)c2ccc(N3CC4CC(C3)c3cccc(=O)n3C4)c(NC(=O)c3cccc(C(F)(F)F)c3)c2)n1 (stereo not given)	0	-4	0	0	.	.
CCN(CC)P(=O)(c1nc2ccccc2n1CC)N(CC)CC	5.6*	1	0	3	0	-2
O=C(Nc1cccc(-c2cn3c(n2)SCC3)c1)c1ccc(F)cc1F	-1	-6	0	-20	.	.
Nc1nc(Nc2ccc(N3CCOCC3)cc2)cc(Nc2ccccn2)n1	0	10	0	0	.	.
CN1CCN(C(=O)c2ccc(-c3nc(NCCc4ccc(O)cc4)c4ncn(CCN5CCCC5=O)c4n3)cc2)CC1	-1	-5	0	6	.	.
SMILES	GPR151 activ	MITF primary	FBW7 act	TEAD-YAP block	GPR151 conf act	GPR119 ag
Cc1ccc(N2C(=O)CSC23C(=O)Nc2ccccc23)cc1Br (stereo not given)	5.0*	-3	-1	5	0	2
Cc1ccc2onc(CNC(=O)N3CC(C)CC(C)C3)c2c1 (stereo not given)	0	-14	0	4	.	.
Cn1nc([N+](=O)[O-])c2c(-c3nc4ccccc4n3C)c(N)n(CCc3ccccc3)c2c1=O	6.0*	1	0	7	-1	-11
CC(=O)NC1=NN(C(C)=O)C(C)(c2ccc(NC(C)=O)cc2)S1 (stereo not given)	0	-5	0	4	.	.
CC(C)CC(=O)NS(=O)(=O)c1ccc(NC(=O)c2ccc(Cl)cc2)cc1	2	14	0	1	.	.
CC(=O)c1cc2c(cc1NS(=O)(=O)c1ccccc1)OCO2	-1	5	0	-3	.	.
COc1ccc(-c2noc(N3CCC(C(=O)NC(C)CCc4ccccc4)CC3)n2)cc1 (stereo not given)	5.1*	-13	0	-11	-1	-8
CCOc1cc([N+](=O)[O-])cc(/C=N/NC(=O)COc2c(C)ccc(C)c2C)c1O	2	-3	0	0	.	.
CCOc1c(Cl)cc(/C=C/C(=O)Oc2ccc(-n3cnnn3)cc2)cc1OC	-1	-16	0	1	.	.
O=C1c2ccccc2C(=O)N1c1ncc(Cc2cc(Cl)ccc2Cl)s1	-1	9	0	9	.	.
COc1cccc(CC2(CO)CCCN(Cc3cccc(OC)c3OC)C2)c1 (stereo not given)	6.2*	12	0	6	0	-5
CCOC(=O)CNc1c(-c2ccc(OC)c(O)c2)nc2ccc(C)cn12	5.5*	10	0	-34	0	1
O=C(COc1ccccc1C(=O)Nc1ccccc1)Nc1ccc2c(c1)OCO2	7.9*	-1	0	1	0	-2
Cc1nc2ccccc2cc1C(=O)NN	-1	0	0	9	.	.
O=C(Cn1cc(/C=C2\SC(=S)NC2=O)c2ccccc21)NCc1cccs1	6.8*	7	0	6	1	-3
CC1(C)NC(=O)N(CCOc2ccc(OCc3ccccc3)cc2)C1=O	7.2*	6	0	-1	0	-17
COc1ccccc1C1C=C(c2ccc(I)cc2)Nc2ncnn21 (stereo not given)	7.4*	2	0	3	0	-8
Cc1ccc(-n2cnc3cc(C(=O)NCc4ccc(F)cc4)ccc32)cc1Cl	5.9*	0	0	-2	0	-12
Cc1cc(C)nc(SCC(=O)Nc2ncc3c(n2)CC(C)(C)CC3=O)n1	5.6*	6	0	8	1	13
CCOc1ccc(Nc2n[nH]c(=S)n2-c2ccc(OCC)cc2)cc1	6.3*	0	0	4	1	5
CCOc1cc(C2C(C(=O)N3CCCCC3)=C(C)NC3=C2C(=O)CCC3)cc(Br)c1OC (stereo not given)	4.9*	5	0	12	0	6
CC(=O)Nc1ccc(NC(=O)c2ccccc2Cl)nc1	0	-10	0	-18	.	.
CCOCCn1c(=NC(=O)CN2C(=O)CCC2=O)sc2cc(Br)ccc21	5.8*	-3	0	10	0	4
COc1cccc(NC(=O)c2cc3c(=O)n4ccccc4nc3n(CC(C)C)c2=N)c1	5.0*	-5	0	-8	-1	-7
Brc1ccc2c(ccc[n+]2C/C=C/c2ccccc2)c1	6.2*	-3	0	14	1	-7
